Only a selection was taken, and hits are over-represented in it overall.
Tgondii IFNg: T. gondii growth inhibition under IFN-gamma; Toxoplasma gondii growth in IFN-gamma-treated host cells; active compounds read low; activity change, negative = inhibition, % (test concentration not listed); 3.8% of 69,000 active; in the data active = activity change below about -70%, passing the limit was not always enough;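 note: host cells are HeLa cells infected with Toxoplasma gondii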
Large screens that a line does not name were inactive; ! = not confirmed by another sample.

c1ccc(Cn2c3ccccc3c3ccccc32)cc1	none
Cc1oc(C2CCN(C(=O)Nc3ccc(Cl)cc3)CC2)nc1C(=O)N1CCCC1	none
CCn1c(C2CCCN(C(=O)CCn3c(C)cccc3=O)C2)nn(C)c1=O (stereo not drawn)	none
COc1ccccc1NC(=O)C(=O)NCCc1csc(-c2ccc(C)cc2)n1	none
O=C(NC1CCCCCC1)c1nc(Nc2ccccc2)c2ccccc2n1	Tgondii IFNg -85
C[C@@H]1CN([C@H](C)CO)S(=O)(=O)c2ccc(-c3ccncc3)cc2O[C@H]1CN(C)S(C)(=O)=O	Tgondii IFNg -104
CCc1ccc(OCc2ccccc2C(=O)Nc2ccc3nc(C)cc(N)c3c2)cc1	Tgondii IFNg -74
COCCN1C(=O)CCc2cc(NS(=O)(=O)c3ccc(F)cc3F)ccc21	none
CCN(CC)CC1CCN(c2ncc3ncnc(Nc4ccc(F)c(Cl)c4)c3n2)CC1	none
Nc1cc(N2CCN(CCCc3ccccc3)CC2)nc(N)n1	none
Cc1oc(-c2ccc(NC(=O)c3ccc(F)cc3F)cc2)nc1Cn1cccn1	none
CCOC[C@]12COC[C@H]1CN(C(=O)c1ccc3ncccc3c1)C2	none
CCN(CC)C[C@@H]1OC[C@@H]2CCN(C(=O)c3ccccn3)C[C@@H]21	none
CNC(=O)C1CCN(c2cc(C)nc(-c3ccccc3)n2)C1 (stereo not drawn)	none
COc1ccc(CNC(=O)c2ccc(-c3nc(CN4CCc5ccccc54)c(C)o3)cc2)cc1OC	none
Cc1n[nH]c(C)c1CCN1CCC(N2CCCC2=O)CC1	none
COc1ccc(Br)cc1-c1nc(Cn2nnc(C(=O)Nc3ccc(F)cc3F)c2C)c(C)o1	none
CCCn1c(=O)c(C(=O)NCCN(CC)CC)c(O)c2ccccc21	none
CCOc1ccc2nc(SCC(=O)c3ccc4c(c3)OCCO4)c(C#N)cc2c1	none
Cc1cccc(C)c1NC(=O)c1nnn(Cc2nc(-c3cccc(Cl)c3)oc2C)c1C	none
CC(C)c1cc(-c2n[nH]c(=O)n2-c2ccc3c(ccn3C)c2)c(O)cc1O	Tgondii IFNg -79
CCc1ccc(Nc2nc(C(=O)NC)nc3ccccc23)cc1	none
CC1=C(C(=O)N2CCN(c3cccc(Cl)c3)CC2)C2(CCN(S(C)(=O)=O)CC2)OC1=O	none
O=C(c1ccco1)N1CCOC2CCC1C2Oc1ncccc1F (stereo not drawn)	none
Cc1ncc(-c2ccc3c(c2)OCO3)c(-c2cccnc2)n1	none
Cc1ccc(S(=O)(=O)N2CCC3(CC2)NCCN=C3NCc2ccc3c(c2)OCO3)c(C)c1	none
CCC(C)n1c(Cc2ccc(O)cc2)n[nH]c1=O (stereo not drawn)	none
C[C@]12CC[C@H](O)CC1=CC[C@@H]1[C@@H]2CC[C@]2(C)C(c3cccnc3)=CC[C@@H]12	none
N#Cc1cccc(CN2CCC(N3CCCC3)CC2C(=O)O)c1 (stereo not drawn)	none
CCc1ccc(CNC(=O)c2nnn(Cc3nc(-c4cccc(C)c4)oc3C)c2C)cc1	Tgondii IFNg -80
COc1ccc(-n2ccnc2C(C)Cc2ccc3c(c2)OCO3)cn1 (stereo not drawn)	none
O=C(O/N=C1/CCCc2occc21)c1ccccc1	none
Cc1noc(C)c1CC(=O)NCc1ccccc1-n1ccnc1C	none
Cc1ccc(C)c(OCC(=O)NCC2(c3ccc(F)cc3)CCOC2)c1C (stereo not drawn)	none
CCOc1ccc(-c2noc(-c3c(O)c4ccccc4n(C)c3=O)n2)cc1OC	none
CC(c1ccco1)N(C)Cc1ccc2cc(F)ccc2n1 (stereo not drawn)	none
CCCn1cc(CCNC(=O)c2cc3ccccc3[nH]2)c2cccnc21	Tgondii IFNg -83
COc1cc2c(cc1OC)C(c1sc3ccccc3c1Cl)=NCC2	Tgondii IFNg -113.3
C=CCn1c(=O)c(C(=O)Nc2cc(F)ccc2F)c(O)c2ccccc21	none
CCCC#Cc1ccc2c(c1)O[C@@H](CN(C)Cc1ccccn1)[C@@H](C)CN([C@H](C)CO)S2(=O)=O	none
O=C(c1ncoc1-c1ccccc1)N1CCOC(c2ccc(Cl)cc2)C1 (stereo not drawn)	none
CC(C)c1nccc(CN2CCC(c3[nH]ncc3Cc3ccccc3)CC2)n1	none
CN(C)c1cncc(-c2cccc(-n3cccn3)c2)n1	none
Cc1ccc(C)c(S(=O)(=O)Nc2ccc3c(c2)CCC(=O)N3CC(C)C)c1	none
CC(=O)Nc1ccc(S(=O)(=O)NCc2nc(-c3ccccc3)oc2C)cc1	none
COC(=O)[C@@H]1C[C@@H](O)CN1C(=O)CN1CCOc2ccccc2C1	none
Cc1ncc(NC(=O)c2ccc(CN3CCN(C)CC3)c(C(F)(F)F)c2)cc1Nc1nccc(-c2cccnc2)n1	none
CC(=O)Oc1cc2c(c(C)c1OC(C)=O)CC=C1[C@@]2(C)CC[C@@]2(C)C3C[C@](C)(C(=O)O)CC[C@]3(C)CC[C@]12C (stereo partly drawn)	Tgondii IFNg -81
CN(C)C(=O)N1CC[C@@]2(C[C@H](N3CCCC3=O)CCO2)C1	none
CCn1cc(S(=O)(=O)Nc2ccc(Oc3cccnc3)cc2)c(C)n1	none
C[C@H](CO)N1C[C@H](C)[C@@H](CN(C)Cc2ccc(-c3ccccc3)cc2)Oc2c(NS(C)(=O)=O)cccc2C1=O	none
COCc1cc(CN2CCCN(c3ccccc3)CC2)ccc1OC	none
COc1ccc(Cl)cc1NC(=O)Nc1cc(C)nc2ccccc12	Tgondii IFNg -86
O=C(NC1CCCC1)c1nc(Nc2ccc(F)cc2)c2ccccc2n1	none
O=C(c1ccccc1F)N1C[C@@H]2CN(Cc3ccco3)CCO[C@@H]2C1	none
O=C(c1ccc(-n2nc(C(F)(F)F)c3c2CCCC3)cc1)N1CCN(c2cccc(Cl)c2)CC1	none
CCOC(=O)c1cnc(-c2ccccc2)nc1Nc1ccc(C)cc1	none
COCCn1nnnc1C(C(C)C)N1CCC(Cc2ccccc2)CC1 (stereo not drawn)	none
COc1cc2ncnc(Nc3ccc(Cl)cc3F)c2cc1OC	Tgondii IFNg -82
CN1Cc2ccccc2CC1C(=O)NCCc1csc(-c2cccnc2)n1 (stereo not drawn)	none
CC[C@@H](N)Cn1c(=O)oc2ccccc21	none
CO[C@@H]1CN(C)C(=O)c2cc(NC(=O)c3cccc(F)c3)ccc2OC[C@@H](C)N(C)C[C@@H]1C	Tgondii IFNg -75
COCCC1COC2(CCCN(C(=O)Cc3cccnc3)C2)C1 (stereo not drawn)	none
O=C(NCCc1c[nH]c2ccccc12)c1cc2occc2c(Nc2ccc(F)cc2)n1	Tgondii IFNg -85
CCc1nc(OCC(=O)Nc2ccccc2F)c2ccccc2n1	none
Cc1ccc(N2CCCC2=O)cc1S(=O)(=O)Nc1ccc(N2CCCC2=O)cc1	Tgondii IFNg -90.5
CC(C)(C)C(=O)OCOP(=O)(COCCn1cnc2c(N)ncnc21)OCOC(=O)C(C)(C)C	Tgondii IFNg -80.0
O=C(c1cc(-c2ccn[nH]2)n2ccccc12)C1CC1	none
Cc1ccc(Nc2nc(-c3nnc(-c4ccc(F)cc4)o3)nc3ccccc23)cc1C	none
CC(=O)Nc1ccc(NC(=O)CN2C(=O)CCc3cc(S(=O)(=O)N4CCC(C)CC4)ccc32)cc1	none
C=CC(=O)Nc1cccc(Nc2nc(Nc3ccc(OCCOC)cc3)ncc2F)c1	none
Cc1cc(NC(=S)NC(=O)c2cccs2)ccc1-c1cc2ccccc2oc1=O	Tgondii IFNg -80
Cc1ccc2nc(C3CCN(S(=O)(=O)c4sc(C)nc4C)CC3)[nH]c2c1	none
C=CCn1c(SCC(=O)Nc2c(C#N)cnn2-c2ccccc2)nnc1-c1ccncc1	none
COc1cccc(F)c1-c1c(-c2ccccc2)ncn1C(C)c1cnn(C)c1 (stereo not drawn)	none
CC[C@H](NCC(=O)Nc1ccccc1NC(C)=O)c1ccccc1	none
COC(=O)c1cc(OC)c(OC)cc1NC(=O)Nc1ccc(OC)cc1OC	none

Compound activity from PubChem.
